hcDAF-12 act: activates DAF-12 receptor from parasite H. contortus; HEK293 hcDAF-12 lit1-tk-luc reporter, luminescence; 0% DMSO, 100% Δ7-dafachronic acid; AID 652067; activation, % at 6.8 µM; 1.4% of 370,000 active;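 active means activation above the mean of all tested compounds plus 3 SD, cut at about 5.5% in these data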;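 further: 100% = response to 3 µM Δ7-dafachronic acid high control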
ssDAF12 agonist: S. stercoralis DAF-12 activation, primary screen. HEK293 ssDAF-12/GRIP1 lit1-tk-luc reporter, luminescence; % of 3 µM dafachronic acid response. activation, % at 6.8 µM. 1% of 370,000 active. AID 652126;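 active means activation above the mean over all tested compounds plus 3 SD, cut at about 0.9% in these data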;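 further: 0% = DMSO-only wells and 100% = 3 µM delta7-dafachronic acid wells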
DAX1 inh-1: inhibits human nuclear receptor DAX1; 0.99% of 340,000 active; HEK293 Gal4-DAX1 luciferase reporter, luminescence; P51843; inhibition, % at 6.75 µM;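 active means inhibition above the mean over all tested compounds plus 3 SD, cut at about 4.2% in these data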;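 further: 0% = DAX1-transfected cells with DMSO and 100% = empty-vector control cells with DMSO; inhibition shows as a rise in luminescence from relieved DAX1 repression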
Target sequence (P51843 207-470 limits assumed): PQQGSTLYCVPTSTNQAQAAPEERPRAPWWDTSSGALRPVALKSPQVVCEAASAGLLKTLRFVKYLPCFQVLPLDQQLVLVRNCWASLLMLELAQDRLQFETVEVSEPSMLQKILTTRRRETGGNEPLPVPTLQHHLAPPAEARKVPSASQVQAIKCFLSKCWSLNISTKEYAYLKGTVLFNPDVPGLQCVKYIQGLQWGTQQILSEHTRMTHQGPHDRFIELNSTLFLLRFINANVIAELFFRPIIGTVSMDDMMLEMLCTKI
hgDAF-12 ag: agonists of H. glycines DAF-12 nuclear receptor; activation, % at 6.8 µM; HEK293 GAL4-hgDAF12 UAS-luciferase reporter, agonist luminescence; normalized to butyrate control; 1.8% of 370,000 active; AID 687014;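 active means activation above a cutoff set at the mean of all screened compounds plus 3 SD, cut at about 10% in these data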;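 further: 0% = DMSO wells and 100% = sodium butyrate wells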
DAX1 inh-2: blocks DAX1 repression of SF-1 activated StAR promoter; inhibition, % at 6.8 µM; 1.1% of 370,000 active; AID 652010; HEK293T StAR-luciferase reporter, SF-1/DAX-1 repression relief;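 active means inhibition above the mean over all tested compounds plus 3 SD, cut at about 3.6% in these data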;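 further: 0% = DAX-1 cells with DMSO and 100% = cells lacking DAX-1 with DMSO; higher inhibition means more luminescence from relief of DAX-1 repression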
LXR ag: counter-screen for hcDAF-12 agonists: agonists of human LXR-beta | shares compounds with hcDAF-12 act | HEK293 Gal4-LXR tk-luc reporter, luminescence, 24 h; normalized: DMSO 0%, positive control 100% | activation, % at 6.8 µM | 3,400 tested, under 10 active;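 active means mean percent activation of the reporter above a cutoff set as the average over tested compounds plus their standard deviation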
hcDAF12 ag: confirmation of H. contortus DAF-12 agonists. shares compounds with hcDAF-12 act. HEK293 hcDAF-12 lit1-tk-luc reporter, luminescence; % of Δ7-dafachronic acid response. activation, % at 6.8 µM. 61% of 3,400 active;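 active means mean activation across triplicate tests above the threshold derived from the earlier primary screen, cut at about 5.5% in these data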;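 further: 0% = DMSO only wells and 100% = 3 µM Δ7-dafachronic acid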
Active calls of the source: *. Compounds with a hit are over-represented: about 4.1% of the library has one in this group of screens.

CCn1c(C)nnc1SCC(=O)Nc1nccs1 was read as hcDAF-12 act 3, ssDAF12 agonist 0, DAX1 inh-1 -1, hgDAF-12 ag -1 and DAX1 inh-2 0.
`O=C(NC1CC1)c1cccc(NC(=O)C2CCN(S(=O)(=O)c3ccccc3C(F)(F)F)CC2)c1` gave hcDAF-12 act 0, ssDAF12 agonist -1, DAX1 inh-1 -1, hgDAF-12 ag -1 and DAX1 inh-2 -1.
Screening N#Cc1cnc2cc(-c3ccccc3)nn2c1N returned hcDAF-12 act 3, ssDAF12 agonist -1, hgDAF-12 ag 4 and DAX1 inh-2 0.
Screening CCC(C(=O)Nc1nc(C)c(C)s1)c1ccccc1 (stereo unspecified) returned hcDAF-12 act -1, ssDAF12 agonist -1, DAX1 inh-1 0, hgDAF-12 ag -2 and DAX1 inh-2 -1.
Screening CN(C)c1nc2ccccc2n(C)c1=O returned hcDAF-12 act -2, ssDAF12 agonist -1, DAX1 inh-1 0, hgDAF-12 ag 1 and DAX1 inh-2 0.
Screening Cc1nc(NC(=S)Nc2ccccc2)sc1C returned hcDAF-12 act 10*, ssDAF12 agonist 0, DAX1 inh-1 2, hgDAF-12 ag 10, DAX1 inh-2 1, LXR ag 0 and hcDAF12 ag 3.
Screening O=C(O)c1ccc(N/N=C/c2cc3c(cc2[N+](=O)[O-])OCO3)cc1 returned hcDAF-12 act -3, ssDAF12 agonist -1, DAX1 inh-1 -1, hgDAF-12 ag 0 and DAX1 inh-2 -1.
Screening Cc1ccc(NC(=O)n2ncc3c(C)cccc32)cc1F returned hcDAF-12 act 11*, ssDAF12 agonist 1.1*, DAX1 inh-1 3, hgDAF-12 ag 9, DAX1 inh-2 2, LXR ag 1 and hcDAF12 ag 9.0*.
For COc1ccc(NC(=O)Nc2nnc(-c3ccco3)s2)cc1 the results were hcDAF-12 act 8.3*, ssDAF12 agonist 1.2*, DAX1 inh-1 3, hgDAF-12 ag 12*, DAX1 inh-2 2, LXR ag 1 and hcDAF12 ag 9.0*.
Fc1ccc(-c2nc3c(Cl)cc(C(F)(F)F)cn3c2Cl)cc1 was read as hcDAF-12 act 9.6*, ssDAF12 agonist 0, DAX1 inh-1 7.9*, hgDAF-12 ag 6, DAX1 inh-2 1, LXR ag 1 and hcDAF12 ag 8.7*.
Screening Fc1ccccc1-c1nc(-c2ccccc2)no1 returned hcDAF-12 act 10*, ssDAF12 agonist 1.9*, DAX1 inh-1 1, hgDAF-12 ag 10, DAX1 inh-2 4, LXR ag 2 and hcDAF12 ag 18*.
`O=C(CCl)Nc1ccccc1C(=O)NCc1ccccc1` gave hcDAF-12 act -2, ssDAF12 agonist -1, DAX1 inh-1 1, hgDAF-12 ag -2 and DAX1 inh-2 -2.
`Cn1c(=O)c(/C=C/c2ccccc2)nc2ccccc21` gave hcDAF-12 act 13*, ssDAF12 agonist 2.4*, DAX1 inh-1 3, hgDAF-12 ag 23*, DAX1 inh-2 4.2*, LXR ag 1 and hcDAF12 ag 16*.
Screening CC1CCC(NC(=O)c2nn(C)c(=O)c3ccccc23)CC1 (stereo unspecified) returned hcDAF-12 act -2, ssDAF12 agonist -1, DAX1 inh-1 0, hgDAF-12 ag -3 and DAX1 inh-2 -1.
`COc1cc2c(cc1NC(=O)C(C)Sc1cccc[n+]1[O-])oc1ccccc12` (stereo unspecified) gave hcDAF-12 act 9.6*, ssDAF12 agonist 0, DAX1 inh-1 1, hgDAF-12 ag 7, DAX1 inh-2 1, LXR ag 0 and hcDAF12 ag 6.
O=C(N/N=C/c1ccccn1)c1ccc(Cl)cc1 was read as hcDAF-12 act 1, ssDAF12 agonist 0, DAX1 inh-1 1, hgDAF-12 ag -1 and DAX1 inh-2 0.
Screening Cc1ccc(S(=O)(=O)CCC(=O)OCC(=O)c2c[nH]c3ccccc23)cc1 returned hcDAF-12 act 9.4*, ssDAF12 agonist 0, DAX1 inh-1 0, hgDAF-12 ag 5, DAX1 inh-2 -1, LXR ag 0 and hcDAF12 ag 5.8*.
COC(=O)c1sc(Nc2ccccc2)nc1C was read as hcDAF-12 act 2, ssDAF12 agonist 0, DAX1 inh-1 1, hgDAF-12 ag 8 and DAX1 inh-2 1.
Screening Cn1c2ccc(Cl)cc2c2nc3ccccc3nc21 returned hcDAF-12 act 8.8*, ssDAF12 agonist 2.4*, DAX1 inh-1 2, hgDAF-12 ag 12*, DAX1 inh-2 3, LXR ag 0 and hcDAF12 ag 8.5*.
Screening COc1ccc(NC(=O)N(C)C[C@@H]2Oc3c(NC(=O)Nc4c(C)noc4C)cccc3C(=O)N([C@@H](C)CO)C[C@@H]2C)cc1 returned hcDAF-12 act 0, ssDAF12 agonist -1, DAX1 inh-1 0, hgDAF-12 ag 2 and DAX1 inh-2 0.
Screening COc1ccc(-c2cc3nc(C)cc(-c4ccc(OC)cc4)n3n2)cc1 returned hcDAF-12 act 1, ssDAF12 agonist 0, DAX1 inh-1 2, hgDAF-12 ag 2 and DAX1 inh-2 0.
Screening COCc1cc(C)nc(SCC(=O)Nc2nc(C)cs2)c1C#N returned hcDAF-12 act 9.7*, ssDAF12 agonist 0, DAX1 inh-1 -2, hgDAF-12 ag 10, DAX1 inh-2 2, LXR ag 1 and hcDAF12 ag 6.3*.
Screening CCOc1ccc(CNC(=O)C2Cc3cc(S(=O)(=O)N4CCCC4)ccc3N2C(C)=O)cc1 (stereo unspecified) returned hcDAF-12 act -1, ssDAF12 agonist -1, DAX1 inh-1 0, hgDAF-12 ag -1 and DAX1 inh-2 -1.
`O=C(OCc1nc2ccccc2s1)C1CCN(C2=NS(=O)(=O)c3ccccc32)CC1` gave hcDAF-12 act 9.7*, ssDAF12 agonist 1.4*, DAX1 inh-1 2, hgDAF-12 ag 5, DAX1 inh-2 2, LXR ag 1 and hcDAF12 ag 9.6*.
O=C(NNC(=S)Nc1ccc(F)cc1F)c1ccco1 was read as hcDAF-12 act -1, ssDAF12 agonist 0, DAX1 inh-1 0, hgDAF-12 ag 5 and DAX1 inh-2 2.
`CCOc1ccccc1NC(=O)CSc1nc2ccccc2nc1N1CCCC1` gave hcDAF-12 act 8.0*, ssDAF12 agonist 1.5*, DAX1 inh-1 0, hgDAF-12 ag 3, DAX1 inh-2 -1, LXR ag 0 and hcDAF12 ag 3.
CN(C)c1ccc(C(=O)OCC(=O)c2cccs2)cc1 was read as hcDAF-12 act 8.4*, ssDAF12 agonist 1.1*, DAX1 inh-1 1, hgDAF-12 ag 20*, DAX1 inh-2 4.2*, LXR ag 1 and hcDAF12 ag 4.
